Unmarked numbers belong to inactive results. A call without a number means that no potency is given here. For part of these data: Potency and affinity values are given separately. The source made the active and inactive calls. Unless noted, the rule behind the calls is not given here.
Columns and labels:
[1] = antimalarial activity against Dd2 strain (AID 2302;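 active = growth inhibition above 50% at the single 2 µM test dose, taken to imply half-maximal potency below 2 µM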); conditions: P. falciparum Dd2 in RBCs, LDH growth readout, 72 h; at 2 µM; active compounds read high
[2] = HepG2 cytotoxicity, primary screen, cytotoxicity control for P. falciparum antimalarial project, cell-based, ATP luminescence (AID 2303;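 active = inhibition above 50%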); conditions: HepG2 viability, 24-48 h, at 10 µM, active compounds read high
[3] = target: L-lactate dehydrogenase (Plasmodium falciparum (isolate CDC / Honduras)) (UniProt Q27743); assay: PfLDH activity inhibition – cell lysate, 3D7 strain, counter-screen for P. falciparum growth inhibition project (AID 2304); conditions: P. falciparum 3D7 crude extract, LDH APAD/NBT absorbance; at 2 µM; active compounds read high
Chain of L-lactate dehydrogenase (Plasmodium falciparum (isolate CDC / Honduras)) (Q27743 whole entry, looked up): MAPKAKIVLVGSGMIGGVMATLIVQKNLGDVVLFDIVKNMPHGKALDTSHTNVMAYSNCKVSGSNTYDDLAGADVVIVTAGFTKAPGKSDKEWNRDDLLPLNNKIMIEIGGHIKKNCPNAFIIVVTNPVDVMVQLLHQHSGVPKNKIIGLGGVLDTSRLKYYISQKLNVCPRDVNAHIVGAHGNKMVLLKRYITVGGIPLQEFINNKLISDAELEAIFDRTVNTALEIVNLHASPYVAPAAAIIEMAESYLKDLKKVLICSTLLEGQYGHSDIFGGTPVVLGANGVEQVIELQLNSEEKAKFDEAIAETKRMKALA

[4] = inhibition of 3D7 malaria parasite growth – strain 3D7 (AID 2306); conditions: P. falciparum 3D7 erythrocytic growth, LDH absorbance, 72 h; at 2 µM; active compounds read high
[5] = target: Calcium-dependent protein kinase 1 (Plasmodium falciparum (isolate 3D7)) (UniProt P62344); assay: PfCDPK1 kinase inhibitors, biochemical, TCAMS library (AID 1159585; cut-off not given, nearly all actives have IC50 up to about 0.98 µM;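 note: inhibitors leave more ATP so luminescence rises with inhibition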); conditions: recombinant PfCDPK1, Kinase-Glo ATP depletion luminescence
Chain of Calcium-dependent protein kinase 1 (Plasmodium falciparum (isolate 3D7)) (P62344 whole entry, looked up): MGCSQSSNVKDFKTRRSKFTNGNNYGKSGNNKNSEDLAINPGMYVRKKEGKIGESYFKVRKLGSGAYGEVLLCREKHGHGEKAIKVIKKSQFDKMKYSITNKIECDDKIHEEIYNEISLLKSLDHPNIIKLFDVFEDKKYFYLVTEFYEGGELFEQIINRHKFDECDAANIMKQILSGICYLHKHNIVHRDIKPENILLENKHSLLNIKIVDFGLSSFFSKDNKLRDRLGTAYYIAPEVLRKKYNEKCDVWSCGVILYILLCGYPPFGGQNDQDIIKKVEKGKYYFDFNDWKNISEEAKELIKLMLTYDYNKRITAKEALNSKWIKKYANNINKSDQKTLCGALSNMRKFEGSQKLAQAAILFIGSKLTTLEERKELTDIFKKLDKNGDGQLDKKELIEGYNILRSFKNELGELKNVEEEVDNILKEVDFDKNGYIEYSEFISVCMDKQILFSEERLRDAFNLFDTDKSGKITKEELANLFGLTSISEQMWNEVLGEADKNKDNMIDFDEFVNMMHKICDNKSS

[6] = target: Plasmodium falciparum protein kinase 6 (PK6, PF3D7_1337100) (UniProt Q8IDW1); assay: PfPK6 kinase inhibitors, biochemical, TCAMS library (AID 1159586); conditions: recombinant PfPK6, Kinase-Glo ATP depletion luminescence
Chain of Plasmodium falciparum protein kinase 6 (PK6, PF3D7_1337100) (Q8IDW1 1-305): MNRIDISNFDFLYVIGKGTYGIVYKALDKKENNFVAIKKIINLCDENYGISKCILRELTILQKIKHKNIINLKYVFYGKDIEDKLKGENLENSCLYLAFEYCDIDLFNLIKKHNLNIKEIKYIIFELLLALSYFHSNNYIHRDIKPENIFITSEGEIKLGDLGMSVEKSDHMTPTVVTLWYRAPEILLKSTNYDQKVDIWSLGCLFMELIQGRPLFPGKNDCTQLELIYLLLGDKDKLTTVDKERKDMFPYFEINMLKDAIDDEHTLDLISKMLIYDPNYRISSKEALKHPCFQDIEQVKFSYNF

[7] = target: Protein kinase 7 (PK7), Plasmodium falciparum 3D7 (PF3D7_0213400) (UniProt Q7YTF7); assay: inhibition of Plasmodium PK7 catalytic activity – biochemical, TCAMS antimalarial set, Kinase-Glo luminescence (AID 1159587); conditions: recombinant PfPK7, Kinase-Glo ATP depletion luminescence
Chain of Protein kinase 7 (PK7), Plasmodium falciparum 3D7 (PF3D7_0213400) (Q7YTF7 1-343): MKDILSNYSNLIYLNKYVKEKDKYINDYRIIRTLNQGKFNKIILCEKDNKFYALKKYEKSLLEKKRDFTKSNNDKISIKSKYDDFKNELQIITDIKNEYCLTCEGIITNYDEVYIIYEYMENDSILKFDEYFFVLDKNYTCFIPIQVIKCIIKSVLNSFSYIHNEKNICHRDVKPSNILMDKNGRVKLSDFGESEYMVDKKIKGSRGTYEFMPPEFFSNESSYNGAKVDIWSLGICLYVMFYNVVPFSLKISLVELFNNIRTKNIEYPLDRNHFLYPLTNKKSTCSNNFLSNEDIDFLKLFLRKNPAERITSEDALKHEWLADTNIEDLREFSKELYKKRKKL

[8] = target: Calcium-dependent protein kinase 4 (Plasmodium falciparum (isolate 3D7)) (UniProt Q8IBS5); assay: PfCDPK4 kinase inhibitors, biochemical, TCAMS library (AID 1159588; cut-off not given, nearly all actives have IC50 up to about 0.91 µM); conditions: recombinant PfCDPK4, Kinase-Glo ATP depletion luminescence
Chain of Calcium-dependent protein kinase 4 (Plasmodium falciparum (isolate 3D7)) (Q8IBS5 whole entry, looked up): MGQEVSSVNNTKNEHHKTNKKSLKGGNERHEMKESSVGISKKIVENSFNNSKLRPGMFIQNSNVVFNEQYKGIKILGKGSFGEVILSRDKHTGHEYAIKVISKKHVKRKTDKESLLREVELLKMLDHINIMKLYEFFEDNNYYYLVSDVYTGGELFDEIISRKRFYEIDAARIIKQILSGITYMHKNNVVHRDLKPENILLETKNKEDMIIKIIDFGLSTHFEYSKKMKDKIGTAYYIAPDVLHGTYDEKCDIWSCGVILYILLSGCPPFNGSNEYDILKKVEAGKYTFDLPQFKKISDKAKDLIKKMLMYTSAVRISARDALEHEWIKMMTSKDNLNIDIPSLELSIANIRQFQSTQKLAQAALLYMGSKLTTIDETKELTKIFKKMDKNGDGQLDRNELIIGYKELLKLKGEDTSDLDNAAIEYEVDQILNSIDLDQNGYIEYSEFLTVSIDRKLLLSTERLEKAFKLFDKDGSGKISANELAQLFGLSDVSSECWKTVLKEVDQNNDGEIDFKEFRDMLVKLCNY

| Compound | growth inhibition [1] | inhibition [2] | inhibition [3] [%] | growth inhibition [4] | outcome [5] | outcome [6] | outcome [7] | outcome [8] |
| --- | --- | --- | --- | --- | --- | --- | --- | --- |
| COc1ccc2nc(-c3ccccc3)cc(NN=Cc3ccc([N+](=O)[O-])cc3)c2c1 | 100% (active) | 89% (active) | 7 | 102% (active) | inactive | inactive | inactive | inactive |
| Fc1ccccc1C=NNc1ccnc2ccccc12 | 26% | 8% | 0 | 94% (active) | inactive | inactive | inactive | inactive |
| CC1CCc2c(C(=O)Nc3c(F)cc(F)cc3Br)csc2C1 (centres undefined) | 59% (active) | -1% | 3 | 96% (active) | inactive | inactive | inactive | inactive |
| COc1cc(CNCCCNc2cc(=O)c3ccccc3[nH]2)c2c(c1)C(C)CN2C(=O)OC(C)(C)C (centres undefined) | 87% (active) | -5% | 2 | 96% (active) | inactive | inactive | inactive | inactive |
| CCCCCN1CCC(NS(=O)(=O)c2cccc(C(=O)Nc3cccc(C(F)(F)F)c3)c2)C1 (centres undefined) | 17% | 25% | -5 | 86% (active) | inactive | inactive | inactive | inactive |
| O=C(Nc1cccc(-c2nn3ccccc3c2-c2ccnc(Nc3ccccc3)n2)c1)c1cc(F)ccc1F | 75% (active) | 8% | 0 | 98% (active) | inactive | inactive | inactive | inactive |
| Cc1nc(-c2cccc(Nc3nccc(NCC(O)c4ccc(C(F)(F)F)cc4)n3)c2)cs1 (centres undefined) | 99% (active) | 33% | 4 | 100% (active) | inactive | inactive | inactive | inactive |
| CN(C)CCCNc1ccnc2cc(Cl)ccc12 | 100% (active) | 10% | 4 | 100% (active) | inactive | inactive | inactive | inactive |
| CCOc1ccccc1CON1C(N)=NC(N)=NC1(C)C | 1% | 66% (active) | -2 | 90% (active) | inactive | inactive | inactive | inactive |
| CCCC1N=C(N)N=C(N)N1c1cccc(C(F)(F)F)c1 (centres undefined) | 7% | 22% | 5 | 95% (active) | inactive | inactive | inactive | inactive |
| COc1cccc(Nc2nc(Nc3cccc(C#N)c3)cc(-c3ccncc3)n2)c1 | 46% | 28% | 1 | 100% (active) | inactive | inactive | inactive | inactive |
| Oc1ccc(CCNCc2ccc(OCc3ccccc3)c(OCc3ccccc3)c2)cc1 | 9% | 31% | -3 | 88% (active) | inactive | inactive | inactive | inactive |
| O=C(Nc1ccc(F)c(C(F)(F)F)c1)N[C@H]1CCN(CCCCCNC(=O)[C@@H]2C[C@H]2c2ccc(Cl)c(Cl)c2)C1 | 0% | 46% | 7 | 90% (active) | inactive | inactive | inactive | inactive |
| CN(c1ccc(NC(=O)Nc2cc(C(F)(F)F)ccc2F)cc1)c1ccnc(NCCN2CCCC2)n1 | 1% | 94% (active) | -2 | 93% (active) | inactive | inactive | inactive | inactive |
| COCCNCc1ccc(-c2ccccc2CNC2CCN(Cc3ccccc3)CC2)cc1 | 28% | 17% | -1 | 97% (active) | inactive | inactive | inactive | inactive |
| COc1ccc2ccc(F)c(CCN3CCC(NCc4cc5c(cn4)OCCO5)CC3)c2n1 | 36% | 15% | 3 | 96% (active) | inactive | inactive | inactive | inactive |
| COc1cccc(-c2csc(C(=O)NC3CCCCN(Cc4ccc(C(C)(C)C)cc4)C3)c2)c1 (centres undefined) | 66% (active) | 9% | -2 | 97% (active) | inactive | inactive | inactive | inactive |
| COc1cc(NCCCNC(=O)c2cc3c(Cl)cc(Cl)cc3[nH]2)nc2ccccc12 | 100% (active) | 96% (active) | -1 | 100% (active) | inactive | inactive | inactive | inactive |

Source: PubChem BioAssay
